Assay results as given in PubChem BioAssay AID1159580 (chemical genetic matrix, 2015).
“And” between values parts separate entries of the source, which are not always exact repeats. Identical values can stand only once. Out of some 5,500 compounds screened, about 2,000 (36%) were called active. Roughly 18% stayed inconclusive and do not appear here. Rule as the data show it: active = normalized growth mostly below about 0.91 (no sharp cut-off); inconclusive = no clear call, values can overlap the other calls; inactive = mostly above about 0.92. The list shows a part of the results.

Test: chemical genetic growth profiling, strain panel (AID 1159580);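 also: tested at 20 µM; growth read once vehicle control cultures reached saturation at 30 °C; 1 = growth at the plate median or of vehicle wells; lower values mean less growth of the strain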
Settings: S. cerevisiae deletion strains, growth OD

Measured: normalized growth

NCC(O)c1ccc(O)cc1 (stereo not given)
inactive: locus YAL013W, strain DEP1, hits give low values 0.996 and 1.01 | locus YAL021C, strain ccr4, hits give low values 1.01 | locus YAL026C, strain drs2, hits give low values 1.01 | locus YAL030W, strain snc1, hits give low values 0.997 | locus YAL040C, strain CLN3, hits give low values 1 | locus YBL061C, strain skt5, hits give low values 1.01 | locus YBR009C, strain hhf1, hits give low values 0.995 | locus YBR021W, strain FUR4, hits give low values 0.987 | locus YBR023C, strain chs3, hits give low values 0.998 | locus YBR171W, strain sec66, hits give low values 0.995 | locus YBR229C, strain ROT2, hits give low values 0.977 | locus YBR231C, strain swc5, hits give low values 1.02 | locus YBR279W, strain paf1, hits give low values 1.02 | locus YCL011C, strain gbp2, hits give low values 1.03 | locus YCL016C, strain dcc1, hits give low values 1.03 | locus YCL029C, strain bik1, hits give low values 0.966 | locus YCL061C, strain MRC1 (second series), hits give low values 1.01 | locus YCL069W, strain vba3, hits give low values 1 | locus YCR088W, strain abp1, hits give low values 0.993 | locus YDL005C, strain med2, hits give low values 0.998 | locus YDL035C, strain GPR1, hits give low values 1.01 | locus YDL040C, strain nat1, hits give low values 0.999 | locus YDL074C, strain BRE1, hits give low values 1 | locus YDL101C, strain DUN1, hits give low values 0.987 | locus YDL134C, strain PPH21, hits give low values 0.996 | locus YDL185W, strain tfp1, hits give low values 0.977 | locus YDL192W, strain arf1, hits give low values 0.984 | locus YDR001C, strain nth1, hits give low values 1.01 | locus YDR069C, strain doa4, hits give low values 0.996 | locus YDR101C, strain arx1, hits give low values 0.987 | locus YDR137W, strain rgp1, hits give low values 1.02 | locus YDR150W, strain NUM1, hits give low values 1.01 and 1 | locus YDR159W, strain sac3, hits give low values 0.963 | locus YDR162C, strain NBP2, hits give low values 0.999 | locus YDR195W, strain ref2 0.947 | locus YDR297W, strain sur2, hits give low values 1.02 | locus YDR318W, strain mcm21, hits give low values 0.963 | locus YDR334W, strain swr1, hits give low values 1 | locus YDR335W, strain msn5, hits give low values 1.01 | locus YDR363W, strain ESC2, hits give low values 1 | locus YDR388W, hits give low values 0.97 | locus YDR392W, strain spt3, hits give low values 0.995 | locus YDR502C, strain sam2, hits give low values 0.988 | locus YEL003W, strain gim4, hits give low values 1.01 | locus YEL037C, strain rad23, hits give low values 1.01 | locus YEL061C, strain CIN8 (second series), hits give low values 0.999 | locus YEL061C, strain CIN8, hits give low values 1 | locus YER002W, strain NOP16, hits give low values 1 | locus YER015W, strain faa2, hits give low values 1.01 | locus YER016W, strain bim1, hits give low values 0.999 | locus YER110C, hits give low values 0.976 | locus YER111C, strain swi4, hits give low values 1.01 | locus YER155C, strain BEM2 (second series), hits give low values 0.977 | locus YER155C, strain BEM2, hits give low values 0.99 | locus YER167W, strain BCK2, hits give low values 0.992 | locus YFR010W, strain ubp6, hits give low values 0.998 | locus YGL078C, strain dbp3, hits give low values 0.988 | locus YGL086W, strain mad1, hits give low values 0.993 | locus YGL167C, strain pmr1, hits give low values 0.997 | locus YGL173C, strain kem1, hits give low values 1.01 | locus YGL227W, strain vid30, hits give low values 0.995 | locus YGL240W, strain doc1, hits give low values 0.985 | locus YGL248W, strain PDE1, hits give low values 0.989 | locus YGL253W, strain hxk2, hits give low values 1.03 | locus YGR078C, strain PAC10, hits give low values 0.989 and 1.03 | locus YGR135W, strain pre9, hits give low values 0.984 | locus YGR229C, strain SMI1, hits give low values 1 and 1.01 | locus YGR252W, strain gcn5, hits give low values 1.03 | locus YHR013C, strain ard1, hits give low values 0.978 | locus YHR027C, strain rpn1, hits give low values 1.01 | locus YHR030C, strain SLT2, hits give low values 0.983 and 0.979 | locus YHR079C, strain IRE1 (second series), hits give low values 0.975 | locus YHR079C, strain IRE1, hits give low values 0.982 | locus YHR094C, strain hxt1, hits give low values 0.986 | locus YHR129C, strain ARP1, hits give low values 0.994 | locus YHR142W, strain chs7, hits give low values 1.02 | locus YHR200W, strain rpn10, hits give low values 0.98 | locus YIL066C, strain RNR3, hits give low values 0.998 | locus YIL073C, strain SPO22, hits give low values 0.986 | locus YIL125W, strain kgd1, hits give low values 0.982 | locus YIR030C, strain dcg1, hits give low values 0.983 | locus YJL092W, strain hpr5, hits give low values 1.01 | locus YJL095W, strain BCK1 (second series), hits give low values 1.01 | locus YJL095W, strain BCK1, hits give low values 0.962 and 1 | locus YJL115W, strain asf1, hits give low values 1.01 | locus YJL129C, strain trk1, hits give low values 1.01 | locus YJL134W, strain LCB3, hits give low values 0.995 | locus YJL154C, strain vps35, hits give low values 0.99 | locus YJL164C, strain tpk1, hits give low values 0.994 | locus YJL166W, strain qcr8, hits give low values 0.999 | locus YJL168C, strain set2, hits give low values 0.976 | locus YJL187C, strain SWE1 (second series), hits give low values 0.988 | locus YJR043C, strain POL32, hits give low values 0.994 | locus YJR066W, strain TOR1, hits give low values 0.919 | locus YJR075W, strain HOC1, hits give low values 0.993
